According to PubChem BioAssay (EPA / NIEHS):
Calls of active or inactive are those of the source. How the source made its calls: active means hit-call score of the fitted dose curve at least 0.9, where 1 is the maximum; inactive means score below 0.9.

What follows are compounds tested on Pselectin, SELP (gene 6403) (assay: BSK_4H_Pselectin: BioMAP Diversity Plus: 4H Assay for Pselectin Biomarker Activity (AID 2283026)). Conditions: primary human endothelial cells (HUVEC); actives raise or lower the signal.
Description: BSK_4H is a cell-based, multiplexed-readout assay that uses umbilical vein endothelium, a human vascular primary cell, with measurements taken at 24 hours after chemical dosing in a 96-well plate.BSK_4H_Pselectin is an assay component measured in the BSK_4H assay. It measures P-Selectin antibody related to regulation of gene expression using ELISA technology.Data from the assay component BSK_4H_Pselectin was analyzed into 1 assay endpoint. This assay endpoint, BSK_4H_Pselectin, was analyzed with bidirectional fitting relative to DMSO as the negative control and baseline of activity. Using a type of binding reporter, gain or loss-of-signal activity can be used to understand changes in the signaling as they relate to the gene SELP. Furthermore, this assay endpoint can be referred to as a primary readout, because this assay has produced multiple assay endpoints where this one serves a signaling function. To generalize the intended target to other relatable targets, this assay endpoint is annotated to the cell adhesion molecules intended target family, where the subfamily is selectins.
The levels of cell surface (or secreted, indicated by the prefix "s") biomarker endpoints were measured by ELISA. Overt cytotoxicity to cells in confluent adherent cultures (all systems other than the BT system) was assessed by measuring total protein levels using sulforhodamine B (SRB) staining in parallel cultures at the time of biomarker measurements, indicated as SRB endpoints. For proliferation assays for adherent cell types, individual cell types are cultured at sub-confluence and relative cell numbers quantified by SRB staining at time points optimized for each system (48 h: 3C and CASM3C systems; 72 h: BT and HDF3CGF systems; 96 h: SAg system). SRB was performed by staining cells with 0.1% SRB after fixation with 10% TCA and reading wells at 560 nm.Viability and proliferation of PBMC (T cells) was quantified by Alamar Blue reduction for the SAg and BT systems. For PBMC viability (referred to as PBMC Cytotoxicity within the assay endpoint names), cells were plated (75,000/well in a 96-well plate) and then chemical samples added for 1 h before addition of activators, SEB and TSST-1 (20 ng/mL final concentration each). Cells were incubated for 90 h. Then, Alamar Blue (20 uL/well) (Invitrogen, Cat DAL1100) was added for 6 h, and the plates were read with a fluorescence microplate reader at 546/580 nm (excitation/emission). For PBMC proliferation, cells were plated and activated as above but incubated for only 16 h prior to addition of Alamar Blue. Plates were read after 6 h.

Q: `CCn1nc(Cc2ccccc2)cc1C1CCN(C[C@H]2C[C@H](N(C)[C@@H](C(=O)O)C(C)C)C[C@@H]2c2cccc(F)c2)CC1` was tested. Which outcome did it give?
A: inactive

Q: `CN(C)c1ccc(Cc2ccc(N(C)C)cc2)cc1` was tested. Which AC50 did it give?
A: 32.8 µM (active)

Q: Which outcome does the source give for `CC(=O)OCCC(C)C` here?
A: inactive

Q: `CC[C@H]1CC[C@H](NCc2cc3c(cc2OC)[C@H]2C[C@H]2C(=O)N3C)[C@H](c2ccccc2)N1` was tested. Which outcome did it give?
A: inactive

Q: For `COc1ccc(/C=C/S(=O)(=O)NC(=O)c2ccc(C)cc2Cl)cc1`, which outcome is on record?
A: inactive

Q: How did the outcome turn out when `Cn1c(=O)cc(Oc2ccc(F)cc2F)c2cnc(NCC(C)(C)O)nc21` was run?
A: inactive

Q: For `CC(=O)c1ccc2c(c1)[C@H](NC(=O)c1ccc(F)cc1)[C@@H](O)C(C)(C)O2`, which outcome is on record?
A: inactive

Q: How did the AC50 turn out when `CCCCCCCCCCCCCCCO` was run?
A: 31.3 µM (active)

Q: Which outcome does the source give for `Oc1ccc2c(c1)-c1ccccc1C2` here?
A: inactive

Q: `CCC(C)(C)C(=O)O[C@H]1C[C@@H](C)C=C2C=C[C@H](C)[C@H](CC[C@@H]3C[C@@H](O)CC(=O)O3)[C@H]21` was tested. Which outcome did it give?
A: inactive

Q: Which AC50 does the source give for `O=C(O)c1cccc(N(Cc2cccnc2)c2ccc(OC(F)F)c(OC(F)F)c2)c1` here?
A: 2.44 µM (active)

Q: `C=CC(=C)CCC=C(C)C` was tested. Which outcome did it give?
A: inactive

Q: Which outcome does the source give for `C1=CCCC=CCCC=CCC1` here?
A: inactive

Q: For `CCN(C(=O)c1cc(C)cc(OC[C@H](C)Nc2ccncc2)c1)C(C)C`, which outcome is on record?
A: inactive

Q: Which outcome does the source give for `COC(=O)c1c(Cl)c(Cl)c(C(=O)OC)c(Cl)c1Cl` here?
A: inactive

Q: With `O=C(OC[C@H]1O[C@@H](OC(=O)c2cc(O)c(O)c(OC(=O)c3cc(O)c(O)c(O)c3)c2)[C@H](OC(=O)c2cc(O)c(O)c(OC(=O)c3cc(O)c(O)c(O)c3)c2)[C@@H](OC(=O)c2cc(O)c(O)c(OC(=O)c3cc(O)c(O)c(O)c3)c2)[C@@H]1OC(=O)c1cc(O)c(O)c(OC(=O)c2cc(O)c(O)c(O)c2)c1)c1cc(O)c(O)c(OC(=O)c2cc(O)c(O)c(O)c2)c1` as the compound, how does the AC50 read?
A: 6.1 µM (active)

Q: With `O=C1CCC(N2C(=O)c3ccccc3C2=O)C(=O)N1` (stereo not given) as the compound, how does the outcome read?
A: inactive

Q: `CCCC(=O)OCC` was tested. Which outcome did it give?
A: inactive

Q: Which outcome does the source give for `CN(C)c1ccc(N=NS(=O)(=O)O)cc1` here?
A: inactive

Q: For `C=CCCCCCCCCC(=O)O`, which outcome is on record?
A: inactive

Q: For `CC(C)CCCCCCCOC(=O)CCCCC(=O)OCCCCCCCC(C)C`, which outcome is on record?
A: inactive

Q: `CC(C)CCO` was tested. Which outcome did it give?
A: inactive

Q: `O=C(O)c1cc(N=Nc2ccc(S(=O)(=O)Nc3ccccn3)cc2)ccc1O` was tested. Which outcome did it give?
A: inactive

Q: Which outcome does the source give for `CCOCCOCCOCCO` here?
A: inactive

Q: For `Clc1nc(Cl)c(Cl)c(Cl)c1Cl`, which AC50 is on record?
A: 30.2 µM (active)

Q: `CCCCC(CC)COC(=O)CCCCCCCCC(=O)OCC(CC)CCCC` (stereo not given) was tested. Which outcome did it give?
A: inactive

Q: Which outcome does the source give for `CCCN(C1CCN(C(=O)C2CCNCC2)CC1)[C@@H]1CCc2ccc(OC)cc2C1` here?
A: inactive

Q: For `O=c1[nH]c2ccc(S(=O)CCN3CCC(Cc4ccc(F)cc4)CC3)cc2o1` (stereo not given), which outcome is on record?
A: inactive

Q: For `Fc1ccccc1[C@@H](F)COC1CCC(Nc2ncnc3[nH]ncc23)CC1` (stereo not given in full), which AC50 is on record?
A: 29.2 µM (active)

Q: For `CCNc1ccccc1`, which outcome is on record?
A: inactive

Q: With `Cc1c(-c2cccnc2)c2ccccc2n1CCCCC(=O)O` as the compound, how does the outcome read?
A: inactive

Q: For `Nc1cccc(N)c1`, which outcome is on record?
A: inactive

Q: How did the outcome turn out when `O=C(O)c1cccc(Oc2ccccc2)c1` was run?
A: inactive

Q: `COCCOCCOCCOC` was tested. Which outcome did it give?
A: inactive

Q: With `CC(C)(O)c1coc(S(=O)(=O)NC(=O)Nc2c3c(cc4c2CCC4)CCC3)c1` as the compound, how does the outcome read?
A: inactive

Q: How did the outcome turn out when `O=C(NS(=O)(=O)/C=C/c1ccccc1)c1ccc(F)cc1Cl` was run?
A: inactive

Q: `CCCCC(CC)COC(=O)c1ccc(C(=O)OCC(CC)CCCC)cc1` (stereo not given) was tested. Which outcome did it give?
A: inactive

Q: Which outcome does the source give for `NC(=O)NO` here?
A: inactive

Q: With `CC(C)=CCCC(C)CCO` (stereo not given) as the compound, how does the outcome read?
A: inactive

Q: `CC1(C)C(=O)N(Br)C(=O)N1Br` was tested. Which outcome did it give?
A: inactive
